According to PubChem BioAssay AID1159580 (chemical genetic matrix, 2015):
“And” between values parts separate entries of the source, which are not always exact repeats. Equal entries are not always repeated. The whole screen tested about 5,500 compounds, of which about 2,000 (36%) were called active. Not shown: some 18% with an inconclusive outcome. Rule as the data show it: active = normalized growth mostly below about 0.91 (no sharp cut-off); inconclusive = no clear call, values can overlap the other calls; inactive = mostly above about 0.92. Some of the results follow.

Experiment: chemical genetic growth profiling, strain panel (AID 1159580);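 also: tested at 20 µM; growth read once vehicle control cultures reached saturation at 30 °C; 1 = growth at the plate median or of vehicle wells; lower values mean less growth of the strain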
Settings: S. cerevisiae deletion strains, growth OD

Measured: normalized growth

COc1ccc2c(C)cc(=O)oc2c1
inactive: locus YAL013W, strain DEP1, active compounds read low 1.02 | locus YAL021C, strain ccr4, active compounds read low 0.979 | locus YAL026C, strain drs2, active compounds read low 0.989 | locus YAL030W, strain snc1, active compounds read low 1.02 | locus YBL061C, strain skt5, active compounds read low 0.993 | locus YBR009C, strain hhf1, active compounds read low 1.01 | locus YBR021W, strain FUR4, active compounds read low 0.976 | locus YBR023C, strain chs3, active compounds read low 0.989 | locus YBR171W, strain sec66, active compounds read low 0.985 | locus YBR229C, strain ROT2, active compounds read low 1.01 | locus YBR231C, strain swc5, active compounds read low 0.987 | locus YBR279W, strain paf1, active compounds read low 0.995 | locus YCL011C, strain gbp2, active compounds read low 0.999 | locus YCL016C, strain dcc1, active compounds read low 0.997 | locus YCL029C, strain bik1, active compounds read low 1.03 | locus YCL061C, strain MRC1, active compounds read low 0.995 | locus YCL069W, strain vba3, active compounds read low 0.964 | locus YCR088W, strain abp1, active compounds read low 0.979 | locus YDL005C, strain med2, active compounds read low 0.974 | locus YDL035C, strain GPR1, active compounds read low 1.02 | locus YDL040C, strain nat1, active compounds read low 0.99 | locus YDL074C, strain BRE1, active compounds read low 0.995 | locus YDL101C, strain DUN1, active compounds read low 1.02 | locus YDL134C, strain PPH21, active compounds read low 0.992 | locus YDL185W, strain tfp1, active compounds read low 1.04 | locus YDL192W, strain arf1, active compounds read low 1.02 | locus YDR001C, strain nth1, active compounds read low 0.981 | locus YDR069C, strain doa4, active compounds read low 1 | locus YDR101C, strain arx1, active compounds read low 1.01 | locus YDR137W, strain rgp1, active compounds read low 0.979 | locus YDR159W, strain sac3, active compounds read low 0.995 | locus YDR162C, strain NBP2, active compounds read low 1.03 | locus YDR195W, strain ref2 1.04 | locus YDR297W, strain sur2, active compounds read low 1.01 | locus YDR318W, strain mcm21, active compounds read low 1.02 | locus YDR334W, strain swr1, active compounds read low 0.956 | locus YDR335W, strain msn5, active compounds read low 0.981 | locus YDR388W, active compounds read low 1.01 | locus YDR392W, strain spt3, active compounds read low 0.978 | locus YDR502C, strain sam2, active compounds read low 1.03 | locus YEL003W, strain gim4, active compounds read low 0.982 | locus YEL037C, strain rad23, active compounds read low 0.973 | locus YEL061C, strain CIN8 (second series), active compounds read low 0.975 | locus YER015W, strain faa2, active compounds read low 1 | locus YER016W, strain bim1, active compounds read low 0.998 | locus YER110C, active compounds read low 1.02 | locus YER111C, strain swi4, active compounds read low 0.992 | locus YER155C, strain BEM2 (second series), active compounds read low 0.976 | locus YER155C, strain BEM2, active compounds read low 1.01 | locus YER167W, strain BCK2, active compounds read low 1 | locus YFR010W, strain ubp6, active compounds read low 0.966 | locus YGL078C, strain dbp3, active compounds read low 1.03 | locus YGL086W, strain mad1, active compounds read low 1 | locus YGL167C, strain pmr1, active compounds read low 0.983 | locus YGL173C, strain kem1, active compounds read low 0.983 | locus YGL227W, strain vid30, active compounds read low 0.993 | locus YGL240W, strain doc1, active compounds read low 0.99 | locus YGL248W, strain PDE1, active compounds read low 1.02 | locus YGL253W, strain hxk2, active compounds read low 0.994 | locus YGR078C, strain PAC10, active compounds read low 1.01 | locus YGR135W, strain pre9, active compounds read low 1.01 | locus YGR252W, strain gcn5, active compounds read low 0.981 | locus YHR013C, strain ard1, active compounds read low 0.956 | locus YHR027C, strain rpn1, active compounds read low 1 | locus YHR030C, strain SLT2, active compounds read low 1 and 0.963 | locus YHR079C, strain IRE1 (second series), active compounds read low 1.02 | locus YHR079C, strain IRE1, active compounds read low 0.98 | locus YHR094C, strain hxt1, active compounds read low 1.03 | locus YHR129C, strain ARP1, active compounds read low 1.01 | locus YHR142W, strain chs7, active compounds read low 0.97 | locus YHR200W, strain rpn10, active compounds read low 1.01 | locus YIL066C, strain RNR3, active compounds read low 1.01 | locus YIL073C, strain SPO22, active compounds read low 1.06 | locus YIL125W, strain kgd1, active compounds read low 1.04 | locus YIR030C, strain dcg1, active compounds read low 1.03 | locus YJL092W, strain hpr5, active compounds read low 0.999 | locus YJL095W, strain BCK1 (second series), active compounds read low 0.99 | locus YJL095W, strain BCK1, active compounds read low 1.02 and 0.987 | locus YJL115W, strain asf1, active compounds read low 0.976 | locus YJL129C, strain trk1, active compounds read low 1.01 | locus YJL134W, strain LCB3, active compounds read low 1 | locus YJL154C, strain vps35, active compounds read low 0.97 | locus YJL164C, strain tpk1, active compounds read low 0.983 | locus YJL166W, strain qcr8, active compounds read low 0.968 | locus YJL168C, strain set2, active compounds read low 1.03
